Results: PubChem BioAssay (NCI)
The panel holds about 83,000 compounds, 20% with a hit somewhere; the sample as a whole holds those more often.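 In brief: 96-well plates, 48 h treatment, single concentration, percent growth endpoint.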 Unmarked numbers belong to inactive results. Active and inactive are the calls of the source. The calls were made as follows: active = growth percent below 10; inactive = the rest.

How the values were obtained:
Experiment in all cases: NCI-60 one-dose screen, 48 h (100 = growth as untreated, 0 = no growth, -100 = all killed)
Conditions in all cases: 10 µM
[1] = tested on: NCI-H23 lung
[2] = tested on: NCI-H226 lung
[3] = tested on: HOP-62 NSCLC
[4] = tested on: NCI-H460 lung
[5] = tested on: HOP-92 NSCLC
[6] = tested on: NCI-H522 lung
[7] = tested on: A549/ATCC NSCLC
[8] = tested on: 786-0 renal
[9] = tested on: COLO 205 colon

Structure (SMILES)	growth [1]	growth [2]	growth [3]	growth [4]	growth [5]	growth [6]	growth [7]	growth [8]	growth [9]
CC(C)(C)OC(=O)N1CCc2c(sc3ncnc(N/N=C/c4ccccc4Br)c23)C1	74%	78%	85.8%	49.2%	80.8%	68.2%	68.1%	69.2%	27.6%
O=C1/C(=C/c2ccc3c(c2)OCO3)SC(=S)N1C1c2ccccc2Oc2ccccc21	89.8%	97.9%	98.3%	107%	90.7%	95.8%	109%	97.6%	99.7%
O=C(O)c1ccc(-n2cc(CNc3ccc(Oc4ccccc4)cc3)c(-c3ccccc3)n2)cc1	81.1%	99.3%	122%	90.2%	89%	84.4%	76.5%	90.6%	101%
CCOC(=O)C1=CSC2=NC3=C(CCC/C3=C\c3ccc(Cl)cc3)C(c3ccc(Cl)cc3)N12 (configuration not stated)	83.8%	92.2%	115%	102%	96.2%	93.5%	96.5%	101%	105%
NS(=O)(=O)c1ccc(N2N=C(c3ccccc3)CCC2=O)cc1	95.4%	120%	95.8%	102%	97.7%	85.7%	93.6%	82.7%	156%
COc1ccc(C2CC(c3cccs3)=NN2c2ccc(S(N)(=O)=O)cc2)cc1 (configuration not stated)	104%	90.7%	97.8%	84.2%	63.1%	69.6%	75.8%	96.5%	-89.6% (active)
CC(CN(C)C)Oc1ccccc1NC1=C(Cl)C(=O)C(Nc2ccccc2OC(C)CN(C)C)=C(Cl)C1=O (configuration not stated)	-70.7% (active)	-94.4% (active)	-97.6% (active)	-4.55% (active)	-60.7% (active)	-73.4% (active)	1.98% (active)	-71.5% (active)	-67.3% (active)
N#Cc1c(-c2ccc(Cl)cc2)csc1NC(=O)Nc1ccc(Cl)c(C(F)(F)F)c1	15.8%	8.81% (active)	14.5%	2.11% (active)	-9.88% (active)	-12.8% (active)	18.3%	35.9%	-30.4% (active)
O=C(O)c1ccc(-n2cc(CNc3ccc(Cl)cc3)c(-c3ccccc3)n2)cc1	98.4%	99.1%	111%	88.6%	99.9%	75.8%	84.6%	94.7%	97.8%
C/C=C/C1=CN2C(=O)c3cc(OC4OC(C)C(NC)C(C)(O)C4O)c(C)c(O)c3N=C[C@@H]2C1 (some centres not stated)	-43.7% (active)	3.31% (active)	-7% (active)	-13.8% (active)	-17.8% (active)	-28.5% (active)	5.24% (active)	-25% (active)	-49.2% (active)
Cc1c(O)c(=O)ccn1C1CCC(CC2CCC(n3ccc(=O)c(O)c3C)CC2)CC1 (configuration not stated)	39.5%	42.1%	36.2%	12.5%	51.8%	31.3%	46.4%	46.5%	23.5%
CN(C)CCOc1cccc(-c2nc3sccn3c2-c2ccnc(S(C)(=O)=O)n2)c1	100%	92.3%	79%	94.9%	53.7%	103%	97.9%	95.9%	106%
COc1cc(-c2nn(-c3cccc(NC(=O)NCCNC(=O)c4ccccc4)c3)cc2-c2ccncc2)ccc1Cl	19.7%	9.31% (active)	26.4%	13.5%	-0.717% (active)	0.745% (active)	24.2%	-50.6% (active)	2.08% (active)
Clc1ccc(C2=NN=C3C(Cc4ccccc4)=Nc4ccccc4N3C2)cc1	90%	92.8%	83.3%	86.8%	87.4%	38.4%	96.6%	64.1%	105%
COc1ccc(-c2csc(NC(=O)c3ccc(Cc4n[nH]c(=O)c5cccnc45)cc3)n2)cc1	80.4%	71.4%	92%	97.4%	75.3%	80.7%	101%	99.2%	110%
O=C(CSc1nccc(Nc2cccc3ccccc23)n1)c1ccc(Cl)cc1	79.6%	84.8%	81.9%	99.5%	82.5%	81.9%	87.7%	102%	108%
COc1ccc(/C=C2/SC(=S)NC2=O)c(OC)c1OC	73.9%	81.6%	69.2%	90.3%	36.8%	73.3%	79.5%	87.9%	105%
C(=N\Nc1ncnc2sc3c(c12)CCNC3)/c1cccc2ccccc12	98.9%	97.1%	79.9%	62.8%	93.4%	97%	67.6%	59.5%	63.5%
CC(C)(C)OC(=O)N1CCc2c(sc3ncnc(N/N=C/c4cccc5ccccc45)c23)C1	12.9%	31%	27.8%	4.98% (active)	25.6%	16%	23.8%	16.9%	13.8%
Cc1cc(CSc2ccccc2C(=O)N2CC=C(c3ccccc3)CC2)on1	89.4%	88.4%	92.2%	100%	93.4%	75.3%	94.6%	94.5%	107%
CC(=O)COc1ccc(Cl)cc1Cl	106%	93%	110%	110%	91%	107%	107%	103%	114%
CN(C)CCOc1cccc(NC2=C(Cl)C(=O)C(Nc3cccc(OCCN(C)C)c3)=C(Cl)C2=O)c1	-59.5% (active)	-74.6% (active)	-82.9% (active)	55.4%	-70.1% (active)	-91.3% (active)	57.9%	-86.4% (active)	-82.9% (active)
CCn1c(SCc2ccc(C)cc2)nnc1-c1nn(-c2ccc(Cl)cc2Cl)c(-c2ccc(Cl)cc2)c1C	3.53% (active)	11.6%	9.33% (active)	8.69% (active)	-17.2% (active)	-17.4% (active)	9.87% (active)	12.2%	-34.3% (active)
CC(C)c1cc(N=O)cc(C(C)C)c1O	95.2%	102%	101%	103%	108%	97.7%	97%	104%	112%
O=C(Nc1ccc2c(O)cc(S(=O)(=O)O)cc2c1)c1ccc([N+](=O)[O-])cc1	100%	96.2%	83.3%	107%	89.8%	84.7%	79.3%	98.6%	91.8%
COc1ccc(C(=O)COc2cccc(/C=C3\Cc4ccccc4C3=O)c2)cc1	74.5%	73.4%	93.2%	111%	48.7%	56.6%	–	82.2%	124%
Clc1ccc(Cc2ccncc2)cc1	105%	109%	107%	113%	85.6%	82%	106%	97.3%	109%
